# IP6K1 inh = IP6K1 kinase inhibition | IP6K1 kinase, ADP-Glo luminescence, 2 h; stronger effect = lower value | activity change, % (series mostly up to about 58 µM) | Q92551 | 0.81% of 140,000 active | AID 1645851; in the data active = activity change below about -25%; note: % is set by controls: 0 for no effect and ±100 for the full control effect
# Target sequence (Q92551 whole entry, looked up): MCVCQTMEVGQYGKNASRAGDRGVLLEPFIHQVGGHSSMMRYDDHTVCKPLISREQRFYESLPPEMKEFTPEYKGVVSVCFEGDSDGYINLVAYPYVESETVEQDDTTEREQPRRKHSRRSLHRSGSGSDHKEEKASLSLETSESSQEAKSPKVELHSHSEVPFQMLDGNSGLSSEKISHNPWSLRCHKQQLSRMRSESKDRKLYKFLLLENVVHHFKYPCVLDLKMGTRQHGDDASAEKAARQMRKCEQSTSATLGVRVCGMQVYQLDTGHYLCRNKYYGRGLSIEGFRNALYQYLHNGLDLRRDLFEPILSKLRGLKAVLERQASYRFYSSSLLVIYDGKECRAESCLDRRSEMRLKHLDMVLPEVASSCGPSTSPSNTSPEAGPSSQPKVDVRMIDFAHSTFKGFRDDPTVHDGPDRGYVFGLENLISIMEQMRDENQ
#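 ADP-Glo luminescence measures ADP made by human IP6K1 during a 2 h RT reaction with ATP/IP6 (mix at 1.3 mM/130 uM); top library doses 57.5 and 19.1 uM final.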
# KDM5B inhibitor = inhibitors of human KDM5B histone demethylase. Q9UGL1. KDM5B demethylase, FDH-coupled NADH fluorescence (FDH is formaldehyde dehydrogenase). Potency, µM (series often up to 57.7 µM), hits mostly inhibitors. 2.6% of 220,000 active. AID 1347165; active = well fitted inhibition curve with a large enough effect; inconclusive = small, poorly fitted or top-dose-only effect; inactive = no such curve, though single readings can be large or run the other way; note: potency is the fitted concentration of half-maximal effect; 0% is about no effect; nearly all actives have a fitted effect of over 70% in size
#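 Inhibition is measured as reduced NADH fluorescence generation from FDH coupling to formaldehyde release. Truncated KDM5BΔAP at 200 nM final acts on H3K4me3 peptide (12.5 µM in substrate mix) in pH 7.5 HEPES buffer with Tween-20, 30 min, room temperature.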
# The depositor's hits bear a star; i = inactive; ? = inconclusive; . = no result shown. Sampled rows, rich in hits. Any-hit rate of the full collection: about 2.8%.
SMILES,IP6K1 inh,KDM5B inhibitor
Cc1noc([C@@H](C)NC(=O)c2cccs2)c1C(=O)O,11,i
COc1ccc(F)cc1-c1ccc(CN2CCC(NC(=O)c3ccccc3F)C2)cc1 (centres undefined),-1,.
COc1ccc(NC(=O)Cn2c(=O)n(-c3ccc(C)c(C)c3)c(=O)c3c4c(sc32)CCCCC4)cc1Cl,-33*,i
c1ccc(OCC2CN(Cc3ccncc3)CC23CN(c2ccccc2)C3)cc1 (centres undefined),-8,32µM*
CCCCN(Cc1ccccc1)c1ccc(NS(=O)(=O)c2ccc(C)c(C)c2)cc1C(=O)O,.,i
CN1c2cc(C(=O)N3CCOCC3)ccc2OCC1CC(=O)NC(CO)CO (centres undefined),0,i
Cn1ncc2c(C(=O)NC3CCC3)cc(-c3ccc(C(F)(F)F)cc3)nc21,-12,.
O=C(NCCCc1ccccc1)C1CCN(c2nccc(Nc3ccccc3F)n2)CC1,3,.
O=C(NCc1nnc2c(-c3nc(C4CC4)no3)cccn12)c1nccc2ccccc12,45,?
COc1ccccc1CCC(=O)N1CCCC2(C1)Nc1cccnc1NC2=NC1CCCC1 (centres undefined),3,?
CNC(=O)c1cc(-c2ccnc(NC(C)=O)c2)cc2c1OCCN2Cc1cccnc1,-12,40µM*
Cc1nc(N2CCCC2)c2c(C(=O)NCc3ccco3)c(C)oc2n1,.,i
CCC1CN(Cc2nc(-c3ccc(OC)cc3F)oc2C)CCN1C(C)C (centres undefined),-12,?
CCCC/C(C)=N/NC(=S)Nc1ccccc1,.,i
COc1ccc(CC(=O)NC2CCN(c3ccc4nnc(-c5ccccc5)n4n3)C2)cc1 (centres undefined),0,.
CC(=O)N1CCN(C(=O)C[C@@H]2C[C@@H](C(C)C)[C@H](CC#N)C=C2C)CC1,22,i
NS(=O)(=O)CC(=O)O,.,i
CCN1CCN(C(=O)C2CCCN(Cc3cccnc3)CCC(=O)NCC2)CC1 (centres undefined),6,i
Cc1nc(CN2CC3(CCN(C)C3)c3cc(C(=O)NCC4CC4)ccc32)cs1 (centres undefined),10,28µM*
COc1nccnc1NC1CCN(C(=O)c2ccccc2)CC1,-5,32µM*
CC(C)c1ccc(CN2CCc3c(n(Cc4ccccc4)n(-c4ccccc4)c3=O)C2)cc1,21,?
Fc1cccc(Cc2noc(-c3nc(-c4ccccc4)no3)n2)c1,-6,i
COc1cc2c(cc1OC)C(C[C@H]1CN(C(=O)Cc3cccs3)CC[C@H]1CC(=O)O)=NCC2,7,28µM*
CN1Cc2ccc(NCc3ccccc3)nc2C(C)(C(=O)NCCCn2ccnc2)C1 (centres undefined),17,?
COc1ccc(-c2nc(-c3nnn4c3COC(c3ccc(Cl)cc3)C4)no2)c(OC)c1 (centres undefined),-4,?
SMILES,IP6K1 inh,KDM5B inhibitor
NC(N)=Nc1nc(=O)c2ccccc2s1,.,i
COCC(=O)N1CCC[C@@H]1C(=O)N1CCCC(c2nc3ccncc3[nH]2)C1 (some centres undefined),-2,.
OCC1CN(c2ncccn2)CC12CCN(Cc1ccsc1)CC2 (centres undefined),10,32µM*
COc1ccc(C(=O)N2CCc3onc(-c4ccc(C(F)(F)F)cc4)c3C2)o1,11,10µM*
COc1ccc(-c2nc3cc(C)ccc3cc2CN2CCC(NC(C)=O)C2)cc1 (centres undefined),9,20µM*
Fc1ccccc1-c1noc(-c2nc(-c3ccc4c(c3)OCO4)no2)n1,4,25µM*
O=C(CC(F)(F)F)N(Cc1ccncc1)C1CC1,.,i
COc1ccc(F)cc1-c1ccc(CN2CCC(N[S+](=O)([O-])c3c(C)noc3C)C2)cc1 (centres undefined),21,.
Cc1ccc(-c2ccc3nnc(CNC(=O)CCC4CCCC4)n3n2)cc1,11,28µM*
Cc1noc(C)c1[S+](=O)([O-])N1CCCC1C(=O)N1CCC(c2ccccc2)CC1 (centres undefined),-4,.
CN(C(=O)CSc1nnc(-c2cccs2)n1N)C1CCCCC1,.,i
CC(=O)c1cccc(NC(=S)NNC(=O)c2ccc(-c3ccccc3)cc2)c1,.,i
Cc1cccc(C)c1NC(=O)CSCc1cc(=O)n2ccsc2n1,.,i
COc1ccc(CCNC(=O)c2ccc3nccn3c2)cc1,-13,.
CC(C)CNC(=O)c1ccc2c(c1)C1(CCN(C)C1)CN2CC1CCOCC1 (centres undefined),-11,35µM*
Cc1nn(-c2ccccc2)c2c1C(C(C)C)N(C1CCCN(C(=O)Cc3cccc(Cl)c3)C1)C2=O (centres undefined),3,.
COc1cccc(-c2nc(N3CCOCC3)cc3c2CN(C)C3=O)c1,7,35µM*
CN(C)c1ccc(-c2nnnn2[C@H]2CO[C@H]3[C@@H]2OC[C@H]3O)cc1,10,i
O=C(NC1CCCC1)C1CCCN(C2CCN(C3Cc4ccccc4C3)CC2)C1 (centres undefined),7,32µM*
CCc1nc2c(c(-c3ccc(O)cc3)n1)CN(C(=O)c1cccc(Cl)c1)CC2,-3,.
O=C(c1ccccc1)N1CCCC2(C1)Nc1cccnc1NC2=NC1CCCC1 (centres undefined),0,28µM*
COc1ccc(OCC2(C)COc3ccc(C(=O)NCc4ccco4)cc3N2)cc1 (centres undefined),-6,18µM*
CC(NC(=O)c1noc(-c2ccc3c(c2)OCO3)n1)c1ccccc1 (centres undefined),-2,i
O=C1CCN(C(=O)C2CCCC2)CCCC(C(=O)N2CCN(c3ccccn3)CC2)CCN1 (centres undefined),-1,?
CCCC(O)CN1CCC(=O)N(C)Cc2cc(F)ccc21 (centres undefined),5,.
SMILES,IP6K1 inh,KDM5B inhibitor
COc1ccc(CCNC(=O)c2ccc3nnc(-c4cccc(C(F)(F)F)c4)n3c2)cc1,20,.
COc1ccc(-c2ccnc3ncnn23)c(F)c1,-12,28µM*
CC1(C)CC(N=Cc2ccccc2O)CC(C)(C)N1,.,i
CNC(=O)c1cc(-c2ccc(O)c(F)c2)cc2c1OCCN2Cc1cccnc1,-7,28µM*
O=C(c1ccc(Cl)cc1)N1CCN(c2ccc3nnc(-c4ccccc4)n3n2)CC1,-1,.
COc1ccc(CCNC(=O)c2c(C)noc2-c2ccc3c(c2)OCO3)cc1OC,-2,28µM*
COc1ccc(-c2cc(C(=O)N(C)c3ccccc3)c3cnn(C)c3n2)cc1,0,.
COCCNc1ncccc1-c1noc([C@@H]2CCCN2Cc2cc(OC)c(OC)c(OC)c2)n1,12,32µM*
CCOc1ccc(-c2nc(C3CC(=O)N(c4ccc(F)c(Cl)c4)C3)no2)cc1OCC (centres undefined),-9,32µM*
CN(c1ccccc1)c1ccc2nnc(-c3cc(C(=O)NCc4ccncc4)ccn3)n2n1,0,32µM*
CCN1CCC(OCCCNC(=O)c2ccc(CC3CCN(C(C)=O)CC3)cc2)CC1,-8,.
CCC(C)NC(=O)c1cc(-c2ccccc2OC)nc2c1cnn2C (centres undefined),0,.
CC(C)Cc1nc2nccc(-c3ccc4c(c3)OCCCO4)n2n1,-4,28µM*
Cc1cnc(C)c(N2CCC(COc3cnc4c(ccn4CC(N)=O)c3)CC2)n1,8,35µM*
C=CCOc1c(OC)ccc2c1CN(Cc1ccco1)C(=O)CCN2CC(O)COc1ccc(OC)cc1 (centres undefined),-3,.
COc1cccc(NC(=O)c2ccnc(-c3nnc4ccc(Nc5ccccc5)nn34)c2)c1,-15,i

# Source: PubChem (National Center for Advancing Translational Sciences (NCATS))
